Data from PubChem BioAssay.
For part of these data: Potency and affinity values are given separately. The source made the active and inactive calls.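 The calls were made as follows, unless noted: active = calcium signal rise above buffer-control mean plus 5 SD in both duplicates, and also a hit in the primary screen; inactive = the rest.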

Assays:
[1] = tested on: TRPC4 beta (transient receptor potential cation channel C4), mouse; assay: activators of mouse TRPC4 channel, confirmation, cell-based, Fluo4 calcium, HEK293 TRPC4beta/mu-opioid, duplicates, 10 µM (AID 2426;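 active = fluorescence ratio normalized to control raised more than 50% in primary screen plus both repeat runs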); conditions: Fluo4 calcium fluorescence, at 10 µM; stronger effect = higher value
[2] = tested on: transient receptor potential cation channel C4 beta (TRPC4), mouse; assay: activators of mouse TRPC4 channel, confirmation, cell-based, second round, Fluo4, HEK293 TRPC4beta/mu-opioid, 1 µM (AID 2461;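 active = primary screen active and over 50% activation in each of two duplicate runs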); conditions: Fluo4 calcium fluorescence, at 1 µM; stronger effect = higher value
[3] = tested on: TRPC4 (transient receptor potential cation channel C4 beta), mouse; assay: positive allosteric modulators of mouse TRPC4, confirmation, cell-based, second round, Fluo-4, HEK293 TRPC4beta/mu-opioid, 1 µM (AID 2554;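 active = primary screen hit whose fluorescence ratio, in both repeats, exceeds the weak agonist control mean by 3 SD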); conditions: DAMGO EC20, Fluo-4 calcium flux, at 1 µM; stronger effect = higher value
[4] = tested on: TRPC4 beta (transient receptor potential cation channel C4), mouse; assay: positive allosteric modulators of mouse TRPC4, confirmation, cell-based, Fluo-4, HEK293 TRPC4beta/mu-opioid (AID 2555;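 active = primary screen hit whose calcium fluorescence ratio, in both repeats, exceeds the weak agonist control mean by 3 SD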); conditions: DAMGO EC20, Fluo-4 calcium flux, at 10 µM; stronger effect = higher value
[5] = target: Short transient receptor potential channel 4 (Mus musculus) (UniProt Q9QUQ5); assay: inhibitors of mouse TRPC4 channel, confirmation, cell-based, Fluo4, HEK293 TRPC4beta/mu-opioid (AID 2636;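 active = calcium signal cut by more than 3 SD below the full-agonist control yet still positive, in both repeats and the earlier primary screen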); conditions: DAMGO, Fluo4 calcium flux, at 10 µM; stronger effect = higher value
[6] = target: Short transient receptor potential channel 4 (Mus musculus) (UniProt Q9QUQ5); assay: inhibitors of mouse TRPC4 channel, confirmation, cell-based, second round, Fluo4, HEK293 TRPC4beta/mu-opioid, 1 µM (AID 2637;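 active = calcium signal ratio cut to more than 3 SD under the fully stimulated control mean yet still positive, in both repeats and the primary screen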); conditions: Fluo4 calcium flux, DAMGO, at 1 µM; stronger effect = higher value
[7] = target: Short transient receptor potential channel 4 (Mus musculus) (UniProt Q9QUQ5); assay: mouse TRPC4 channel activators, dose response, cell-based, HEK293 TRPC4/mu-opioid, Fluo-4 calcium (AID 434937;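 active = primary screen activator hit with a dose response curve and TRPC4 channel activation at any tested dose; inactive = no activation, no dose response, or not a primary hit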)
[8] = target: Short transient receptor potential channel 4 (Mus musculus) (UniProt Q9QUQ5); assay: TRPC4 positive allosteric modulators, dose response, cell-based, HEK293 TRPC4/mu-opioid, Fluo-4 calcium, EC20 DAMGO (AID 434941;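 active = earlier screen potentiator hit that boosts the TRPC4 ion channel at some dose, with a dose response; inactive = no potentiation, no dose response, or not a prior hit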;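 also: calcium entry triggered by an EC20 dose of DAMGO at the co-expressed mu-opioid receptor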)
[9] = target: Short transient receptor potential channel 4 (Mus musculus) (UniProt Q9QUQ5); assay: mouse TRPC4 channel inhibitors, dose response, cell-based, HEK293 TRPC4/mu-opioid, Fluo-4 calcium (AID 434942;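 active = primary screen inhibitor hit that blocks the TRPC4 channel at some tested dose, yielding a dose curve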)
[10] = target: Short transient receptor potential channel 6 (Mus musculus) (UniProt Q61143); assay: inhibition of mouse TRPC6 channel, confirmation, selectivity assay for TRPC4 inhibitor project, cell-based, HEK293, membrane potential dye, duplicate (AID 434948;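 active = active in primary screen and both duplicates, each dropping signal beyond three positive-control SD with fluorescence still positive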); conditions: HEK293 TRPC6, membrane potential dye fluorescence, at 10 µM, stimulated with maximal-effect acetylcholine; stronger effect = higher value
[11] = target: Short transient receptor potential channel 6 (Mus musculus) (UniProt Q61143); assay: activation of mouse TRPC6 channel, confirmation, selectivity assay for TRPC4 activator project, cell-based, HEK293, membrane potential dye, duplicate (AID 434950;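 active = membrane potential signal rise above negative control mean plus 3 SD in both duplicates, also active in the earlier TRPC4 screen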); conditions: HEK293 TRPC6, membrane potential fluorescence, at 10 µM; stronger effect = higher value
[12] = target: Short transient receptor potential channel 6 (Mus musculus) (UniProt Q61143); assay: TRPC6 potentiation by TRPC4 potentiator hits, confirmation, selectivity assay for TRPC4 potentiator project, HEK293 cells, membrane potential dye, duplicate (AID 434952;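 active = compound raising the membrane signal above positive-control mean plus 3 SD in both repeats, and a primary screen hit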); conditions: HEK293 TRPC6, membrane potential dye fluorescence, at 10 µM, maximal acetylcholine added after compound; stronger effect = higher value
[13] = target: Short transient receptor potential channel 4 (Mus musculus) (UniProt Q9QUQ5); assay: calcium flux activators in TRPC4/5HT1a cells, counter-screen for TRPC4 activator project, cell-based, second counter screen, HEK293 TRPC4/5HT1a, Fluo-4 (AID 434977); conditions: Fluo-4 calcium flux, at 10 µM; stronger effect = higher value
[14] = calcium flux inhibitors in TRPC4/5HT1a cells, confirmation, counter-screen for TRPC4 inhibitor project, cell-based, second counter screen, HEK293 TRPC4/5HT1a, Fluo-4 (AID 434978;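 active = primary screen active whose calcium signal fell more than 3 SD beyond the full-serotonin control mean in both duplicate plates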;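 also: serotonin given first at submaximal then at maximal dose after compound preincubation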); conditions: Fluo-4 calcium flux, at 10 µM, serotonin added to trigger calcium flux; stronger effect = higher value
[15] = tested on: TRPC4 (mouse), co-expressed with 5HT1a in HEK293; assay: calcium flux potentiators in TRPC4/5HT1a cells, confirmation, counter-screen for TRPC4 potentiator project, cell-based, second counter screen, HEK293 TRPC4/5HT1a, Fluo-4 (AID 434979;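 active = signal rise over 3 SD above mean of control wells given weak agonist, in both repeats and first screen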); conditions: Fluo-4 calcium flux, at 10 µM, serotonin added at its EC20 dose; stronger effect = higher value
[16] = calcium flux activation in mu-opioid HEK293 cells, confirmation, counter-screen for TRPC4 activator project, cell-based, HEK293 mu-opioid receptor line (AID 449723;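 active = hit in primary screen, with calcium signal over 5 SD above buffer well mean in both duplicates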;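 also: counter screen cells carry the mu-opioid receptor alone and lack TRPC4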); conditions: Fluo-4 calcium fluorescence, at 10 µM; stronger effect = higher value
[17] = calcium flux enhancement in mu-opioid HEK293 cells, confirmation, counter-screen for TRPC4 allosteric potentiator project, cell-based, HEK293 mu-opioid receptor line (AID 449724;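 active = calcium signal rise more than 3 SD above the low-dose agonist control mean, in both duplicate plates and the primary screen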); conditions: Fluo-4 calcium flux, at 10 µM, compound added before EC20 DAMGO stimulus; stronger effect = higher value

Measured: potentiation

Short transient receptor potential channel 4 (Mus musculus), sequence (Q9QUQ5 whole entry, looked up): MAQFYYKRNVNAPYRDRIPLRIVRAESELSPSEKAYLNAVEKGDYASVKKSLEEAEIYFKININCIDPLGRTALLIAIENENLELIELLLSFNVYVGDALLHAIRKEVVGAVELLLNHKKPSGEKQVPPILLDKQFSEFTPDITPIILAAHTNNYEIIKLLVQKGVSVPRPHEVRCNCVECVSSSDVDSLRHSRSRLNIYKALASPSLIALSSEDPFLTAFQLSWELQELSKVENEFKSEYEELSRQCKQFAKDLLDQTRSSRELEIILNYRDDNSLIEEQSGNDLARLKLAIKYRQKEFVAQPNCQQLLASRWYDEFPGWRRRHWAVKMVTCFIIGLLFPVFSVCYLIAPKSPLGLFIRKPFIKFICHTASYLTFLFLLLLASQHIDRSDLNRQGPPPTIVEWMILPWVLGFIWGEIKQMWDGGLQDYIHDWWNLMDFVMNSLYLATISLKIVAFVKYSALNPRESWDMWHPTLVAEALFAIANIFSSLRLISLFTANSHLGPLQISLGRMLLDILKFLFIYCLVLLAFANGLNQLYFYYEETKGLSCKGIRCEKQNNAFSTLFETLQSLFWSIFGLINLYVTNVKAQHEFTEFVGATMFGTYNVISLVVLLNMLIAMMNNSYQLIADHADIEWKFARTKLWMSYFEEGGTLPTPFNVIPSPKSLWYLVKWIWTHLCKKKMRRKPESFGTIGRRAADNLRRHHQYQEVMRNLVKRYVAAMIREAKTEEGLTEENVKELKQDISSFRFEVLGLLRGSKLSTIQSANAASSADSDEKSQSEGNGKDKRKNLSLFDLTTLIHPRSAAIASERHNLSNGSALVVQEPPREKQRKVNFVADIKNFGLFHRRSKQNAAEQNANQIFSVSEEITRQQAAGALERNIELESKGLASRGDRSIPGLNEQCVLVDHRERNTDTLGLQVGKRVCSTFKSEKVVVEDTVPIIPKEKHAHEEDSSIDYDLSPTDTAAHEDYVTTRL
Short transient receptor potential channel 6 (Mus musculus), sequence (Q61143 whole entry, looked up): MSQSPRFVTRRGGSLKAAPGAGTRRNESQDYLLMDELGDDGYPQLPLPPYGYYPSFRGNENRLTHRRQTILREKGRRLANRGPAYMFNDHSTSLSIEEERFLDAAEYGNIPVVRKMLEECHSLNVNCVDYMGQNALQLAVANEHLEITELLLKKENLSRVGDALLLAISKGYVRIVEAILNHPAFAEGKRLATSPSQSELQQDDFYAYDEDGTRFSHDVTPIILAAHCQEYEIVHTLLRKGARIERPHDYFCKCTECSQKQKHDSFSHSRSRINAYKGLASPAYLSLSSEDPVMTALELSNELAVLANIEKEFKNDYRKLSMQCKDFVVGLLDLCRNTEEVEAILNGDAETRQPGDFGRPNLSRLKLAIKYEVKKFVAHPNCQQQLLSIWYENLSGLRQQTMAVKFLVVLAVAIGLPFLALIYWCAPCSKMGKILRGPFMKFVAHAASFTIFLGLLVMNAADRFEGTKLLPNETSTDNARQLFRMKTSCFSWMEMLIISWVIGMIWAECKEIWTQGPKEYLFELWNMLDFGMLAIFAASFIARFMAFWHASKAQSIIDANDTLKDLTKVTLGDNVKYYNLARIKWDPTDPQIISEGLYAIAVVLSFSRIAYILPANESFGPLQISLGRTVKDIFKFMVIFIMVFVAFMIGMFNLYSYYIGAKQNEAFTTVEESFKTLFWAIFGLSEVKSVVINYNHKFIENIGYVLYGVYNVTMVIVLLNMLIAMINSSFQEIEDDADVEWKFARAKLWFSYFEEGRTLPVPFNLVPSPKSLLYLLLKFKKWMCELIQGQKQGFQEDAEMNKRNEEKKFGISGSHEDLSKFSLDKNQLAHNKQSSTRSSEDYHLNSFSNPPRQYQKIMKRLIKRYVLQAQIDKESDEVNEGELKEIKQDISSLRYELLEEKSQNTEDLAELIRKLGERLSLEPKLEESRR

CCN1CCN(c2ccc(NC(=O)CCc3c(C)nc4c(-c5ccc(F)cc5)c(C)nn4c3C)cc2)CC1
inactive: [1] | [2] | [3] | [4] | [5] | [6] | [7] | [8] | [9] | [10] | [11] | [12] | [13] | [14] | [15] | [16] | [17]

Cc1ccc(S(=O)(=O)Nc2ccc(N=Nc3ccc(O)cc3)cc2)cc1
inactive: [1] | [2] | [3] | [4] | [5] | [6] | [7] | [8] | [9] | [10] | [11] | [12] | [13] | [14] | [15] | [16] | [17]

COC1=C(C)C(O)=C(C(=O)/C=C/c2ccccc2)C(=O)C1(C)C
inactive: [1] | [2] | [3] | [4] | [5] | [6] | [7] | [8] | [9] | [10] | [11] | [12] | [13] | [14] | [15] | [16] | [17]

Cc1ccc2[nH]c(C)c(CCN(Cc3cccnc3)C(=S)NC(C)(C)C)c2c1
inactive: [1] | [2] | [3] | [4] | [5] | [6] | [7] | [8] | [9] | [10] | [11] | [12] | [13] | [14] | [15] | [16] | [17]

Cc1cccn2c(=O)c3cc(C(=O)N(C)C)n(C)c3nc12
inactive: [1] | [2] | [3] | [5] | [6] | [7] | [8] | [9] | [10] | [11] | [12] | [13] | [14] | [16] | [17]
active: [4] 29% | [15] 37.3%

Cc1ccc(NC(=O)CN(C)C(=O)CNC(=O)c2sc3ccccc3c2Cl)cc1
inactive: [1] | [2] | [3] | [4] | [5] | [6] | [7] | [8] | [9] | [10] | [11] | [12] | [13] | [14] | [16] | [17]
active: [15] 29.5%

Cc1cc(C)cc(N(CC(=O)Nc2ccc(C)cc2Cl)S(=O)(=O)c2c(C)[nH]c(=O)[nH]c2=O)c1
inactive: [1] | [2] | [3] | [5] | [6] | [7] | [8] | [9] | [10] | [11] | [12] | [13] | [14] | [16] | [17]
active: [4] 23% | [15] 78.6%

CC(C)Cc1nc(Cl)c(C#N)c2c1CCCC2
inactive: [1] | [2] | [3] | [4] | [5] | [6] | [7] | [8] | [9] | [10] | [11] | [12] | [13] | [14] | [15] | [16] | [17]

O=C(Nc1ccc([N+](=O)[O-])cn1)C1CCCCC1
inactive: [1] | [2] | [3] | [4] | [5] | [6] | [7] | [8] | [9] | [10] | [11] | [12] | [13] | [14] | [15] | [16] | [17]

C(#Cc1ccccc1)C[N+]1(CC#Cc2cccc3ccccc23)CCCC1
inactive: [1] | [2] | [3] | [4] | [5] | [6] | [7] | [8] | [9] | [10] | [11] | [12] | [13] | [14] | [15] | [16] | [17]

O=C(C1CC1)N1CCc2cc(S(=O)(=O)NC3CCN(Cc4ccccc4)CC3)ccc21
inactive: [1] | [2] | [3] | [4] | [5] | [6] | [7] | [8] | [9] | [10] | [11] | [12] | [13] | [14] | [15] | [16] | [17]

Cc1ccc(NC(=O)Nc2cccc([N+](=O)[O-])c2)nc1
inactive: [1] | [2] | [4] | [5] | [6] | [7] | [8] | [9] | [10] | [11] | [12] | [13] | [14] | [16] | [17]
active: [3] 12% | [15] 24.5%

CN(C)C(CNC(=O)c1ccc(S(=O)(=O)NCc2ccco2)cc1)c1ccccc1 (stereo not given)
inactive: [1] | [2] | [3] | [4] | [5] | [6] | [7] | [8] | [9] | [10] | [11] | [12] | [13] | [14] | [15] | [16] | [17]

CCOC(=O)C1=C(N)OC2=C(C(=O)CC(C)(C)C2)C1c1ccc(CC)s1 (stereo not given)
inactive: [1] | [2] | [3] | [4] | [5] | [6] | [7] | [8] | [9] | [10] | [11] | [12] | [13] | [14] | [16] | [17]
active: [15] 27.5%

C/C(=C\c1cccc(Cl)c1Cl)C(=O)c1c(C)cc(C)[nH]c1=O
active: [15] 16.5%
inactive: [1] | [2] | [3] | [4] | [5] | [6] | [7] | [8] | [9] | [10] | [11] | [12] | [13] | [14] | [16] | [17]
